These results are taken from ChEMBL document CHEMBL4513216, “Probing the Open Global Health Chemical Diversity Library for Multistage-Active Starting Points for Next-Generation Antimalarials” (ACS Infect Dis, 2020).

Among all 69,000 compounds or so, about 8,600 (12%) showed an effect of 50% or more. This excerpt belongs to a sample that is enriched for strong results.

This experiment concerns Plasmodium berghei. In words: Screen against P. berghei liver stage (PbLuc), transformed with Luciferase, at 10uM. It is filed as functional, HepG2. To be noted: tested at 10 uM.
With `CCOc1ccccc1OC1CCN(C(=O)c2cnns2)CC1`, the INHIBITION is on record as 44.1%.
As for `CC(=O)N1CCC2(CCN(C(=O)c3ccc(F)c(C(F)(F)F)c3)C2)C1` (stereo not given), the INHIBITION is listed as 17.1%.
In the case of `Cc1cc(N2CCCN(C(=O)Cc3ccc(O)c(Cl)c3)CC2)ccn1` it was 65.1%.
On to `Cn1cc(CCNCc2cc(Cl)c3c(c2)OCCO3)cn1`, for which the INHIBITION is -9.4%.
For the compound `O=C(Nc1cccnc1)[C@H]1C[C@H]2CN(Cc3ccc(F)cc3)C[C@@H]1O2`, the INHIBITION came out at 63.7%.
In the case of `CCc1noc(CN2CCCN(C(C)=O)CC2)n1`, the INHIBITION came to 25.6%.
In the case of `CC(=O)NCC1CCCN(C(=O)Cc2c(C)noc2C)C1` (stereo not given) it was -4.12%.
With `Cc1n[nH]c(C)c1NC(=O)NCc1cc[nH]n1`, the INHIBITION was found to be 36%.
Turning to `CC(C)NC(=O)[C@H]1C[C@H]2CN(C(=O)NCc3ccccc3)C[C@@H]1O2`, the INHIBITION came out at -43.8%.
To `CN(C)c1ccc(C(=O)N2CCN(CC(O)C(C)(C)C)CC2)nn1` (stereo not given) belongs 7.12%; to `Cc1ccc(CN2CCC3(CCC(C(=O)N(C)C)O3)CC2)o1` (stereo not given), -7.28%.
To `O=C(Cc1ccsc1)N1CCC(c2n[nH]c3nccnc23)CC1` belongs -0.902%; to `CCc1ccc(CN2C[C@@H](c3nc(C)no3)C[C@H]3OCC[C@H]32)o1`, -2.72%; to `CC(C)CC(=O)N1C[C@H]2CCCN(S(=O)(=O)c3ccc(Cl)s3)[C@H]2C1`, -29.9%.
In the case of `Cc1ccc(CN2CCC3(CC2)C(=O)N(C)c2ccccc23)s1` it was 31.8%.
On to `CCN(CC)c1ncnc2c(C)nn(CC)c12`, for which the INHIBITION is 35.4%.
In the case of `COCCN1CCO[C@@H]2CN(Cc3ccc(C)s3)C[C@@H]2C1` it was 24.6%.
In the case of `Cn1cnnc1C1CCN(C(=O)COCc2ccccc2Cl)CC1` it was 39.2%; in that of `Cn1ccnc1C1CCN(S(=O)(=O)c2ccc3[nH]c(=O)[nH]c3c2)CC1`, 62.9%; in that of `COCCNC(=O)NC1(c2nc(C)no2)CCCCC1`, 19.2%.
To `c1ccc(OC[C@H]2CCC[C@]23CN(Cc2nccs2)CCO3)nc1` belongs 38.7%.
Consider `CN1CCN(Cc2n[nH]c(=O)n2CC2CCCCC2)CC1`, for which the INHIBITION is 70.3%.
In the case of `COc1cccc(S(=O)(=O)N2C[C@@H](O)[C@H](N(C)C)C2)c1` it was 9.98%; in that of `COc1cccc(OCC(=O)N2CCC3(CC2)[C@H](O)C[C@@H]3OC)c1`, -14.1%; in that of `Cn1ncc2c(NCCOc3ccc(F)cc3)nc(C3CCCC3)nc21`, 77.1%.
To `Cc1ccc(C(=O)NCc2cccnc2-n2cncn2)cc1S(C)(=O)=O` belongs 17.2%; to `Cc1cc(-n2c(C)cn(CN(C)C3CCS(=O)(=O)C3)c2=O)no1` (stereo not given), 38.8%; to `CCCN1CCC(Cc2noc(-c3ncccc3C)n2)CC1`, 12.9%.
To `CCc1nc(CN(C)C2CCN(CC(=O)N3CCOCC3)C2)no1` (stereo not given) belongs 22.3%; to `CC(=O)Nc1nc(C(=O)N2CCCC(n3nc(C)nc3C)C2)cs1` (stereo not given), 53.9%.
Regarding `Cn1cc(CN2CCCC(n3c(=O)oc4ccccc43)C2)cn1` (stereo not given), the INHIBITION is listed as 2.14%.
In the case of `NC(=O)CNC1(c2ccc(Br)cc2)CCOCC1` it was 19.4%; in that of `OC1(CN2CCCCC2)CCN(c2ccc(C(F)(F)F)cn2)C1` (stereo not given), 59.4%.
Turning to `O=C(O)C1(n2ccc(-c3ccco3)n2)CCN(Cc2ccccn2)CC1`, the INHIBITION was found to be 4.1%.
Take `COc1ccc(CC(=O)N2CCCCC2Cn2cccn2)cc1OC` (stereo not given): the INHIBITION was 0.79%.
With `c1cnc(N2CCC(OCC3CCCCO3)CC2)nc1` (stereo not given), the INHIBITION turned out to be 31.1%.
In the case of `COc1ncccc1CN1C[C@@H]2COC[C@]2(COc2cccnc2)C1` it was -2.17%; in that of `COc1ccc(Nc2nc3c(C)nn(C)c3c(=O)n2C)c(C)c1`, 29%; in that of `Cc1nn(C)cc1CN1CCCC1c1cccc(Nc2nccs2)n1` (stereo not given), 23.25%.
In the case of `Cc1cccc(CN2CCc3onc(Cn4cccc4)c3C2)n1` it was 31.5%.
`Cc1ccc(CN2CCCC3(COCCN(Cc4c[nH]nn4)C3)C2)o1` (stereo not given): the INHIBITION is listed as 30.5%.
In the case of `O=C(c1ccccc1)N1C[C@@H]2CCCO[C@@H]2[C@H](N2CCCC2)C1` it was 52.6%.
As for `O=C1CCCN1CCCNCc1cc(O)c2cccc(Cl)c2n1`, the INHIBITION was found to be -13.4%.
For `CN(c1ncc(S(N)(=O)=O)s1)C1CCC1`, the INHIBITION is 52.2%.
In the case of `Cn1cc(CN2CCc3onc(C(=O)Nc4cccnc4)c3C2)cn1`, the INHIBITION amounted to 43.4%.
Turning to `Cc1nc2c(c(NCCc3nccs3)n1)CCN(CC1CC1)CC2`, the INHIBITION stood at 64.1%.
In the case of `CN1C[C@@H](C(=O)NC2CCCC2)[C@@]2(COc3ccc(F)cc3C2=O)C1` it was 23.85%.
In the case of `CN(Cc1cccs1)C(=O)CN1CCOC(Cn2cncn2)C1` (stereo not given) it was 62.6%; in that of `O=C(c1[nH]nc(C2CC2)c1Cl)N1CCCC1`, -46.7%.
On to `CC(C)N(Cc1ccc(C#N)cc1)C(=O)Nc1ccncc1`, for which the INHIBITION was determined as 44%.
For `CN(C)C(=O)C1CCC2(CCN(C(=O)Nc3ccc(F)cc3)CC2)O1` (stereo not given), the INHIBITION was 31.2%.
In the case of `CCCn1ncc(C(=O)NC2CCN(C3CCOCC3)CC2)c1C` it was 59.3%; in that of `O=C([C@H]1CCCO1)N1CCc2ncnc(NC3CC3)c2CC1`, 48.5%.
For the compound `CS(=O)(=O)N1CCN(C(=O)c2cncs2)CC(C(N)=O)C1` (stereo not given), the INHIBITION is -0.8525%.
In the case of `O=C(Cc1ccc(F)cc1)N1CCN(CC(O)c2ccccc2)CC1` (stereo not given), the INHIBITION was determined as 29.7%.
In the case of `CCc1cnc2c(c1Nc1ccc(OC)cc1)c(=O)n(C)c(=O)n2C` it was -50.5%.
In the case of `CCN1CCC2(CC1)CC(NC(=O)c1c[nH]cn1)c1ccccc1O2` (stereo not given), the INHIBITION is 44.8%.
To `O=C1CCCN1CC1CN(C(=O)C2CCOCC2)Cc2nccn2C1` (stereo not given) belongs 0.542%; to `CC(C)N1CCC(c2n[nH]cc2S(C)(=O)=O)CC1`, -8.58%.
Turning to `COc1ccc2nnc(CCCC(=O)Nc3nc4c(s3)CCC4)n2n1`, the INHIBITION stood at 38.4%.
To `O=C(c1cc2cc(F)ccc2[nH]1)N1CCC(Nc2cccnn2)CC1` belongs 22.3%; to `Cc1cccc(C)c1NC(=O)c1n[nH]c(-n2cnnc2)n1`, 19.6%.
To `CCC(C(=O)N(Cc1ccccc1OC)C1CC1)n1cccn1` (stereo not given) belongs 61%; to `O=C(c1ccno1)N1C[C@@H](F)[C@@H](OCc2nc3ccccc3o2)C1`, 56.3%.
For `CCCc1nc(C(=O)NCCN2CCC(c3ccccc3C)C2)cs1` (stereo not given), the INHIBITION is given as 85.1%.
On to `Cc1cc(NC(=O)CN2CCc3cncnc3C2)on1`, for which the INHIBITION is 43.3%.
As for `Cc1cnc(CNC(=O)NCc2cccnc2N(C)C)s1`, the INHIBITION is 45.8%.
In the case of `Cc1cccc(S(=O)(=O)N2C[C@@H]3C[C@H](C(=O)NCC4CC4)[C@H](C2)O3)c1` it was 2.4%; in that of `O=C1CSc2ccccc2N1Cc1noc(C2CCCO2)n1` (stereo not given), 7.6%; in that of `COc1nsc2nc(C3CCCN3C(C)=O)ccc12` (stereo not given), 26.12%.
On to `Cn1cc(N2CC3(CCN(CC4CC4)C3)CC2=O)cn1` (stereo not given), for which the INHIBITION is 15.3%.
In the case of `c1cc2c(cc1CN1CCCC3(CCOC3)C1)OCO2` (stereo not given), the INHIBITION is listed as 25.4%.
In the case of `COCc1nc(CN2C(=O)OC[C@@H]2C(C)C)no1`, the INHIBITION is listed as 27.6%.
In the case of `Cc1cccc(CN2CCC3(CCN(c4ccccn4)C3)C2=O)c1` (stereo not given) it was 20.7%; in that of `CC[C@@H]1N(Cc2ccc(C)o2)CCC[C@]12CCC(=O)N2CCOC`, 29.3%.
